An excerpt weighted towards active compounds, which were near 2.9% of everything screened.
ADAM17 inh: inhibits human ADAM17. P78536. recombinant ADAM17, EDANS/DABCYL FRET peptide cleavage. inhibition, % at 6.95 µM. hit rate 0.83% among 370,000. AID 720648;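 active = inhibition above the mean of compounds lying between control limits plus 3 SD, set per campaign, cut at about 8.5% in these data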;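 note: 0% = DMSO-only wells as the low control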
KLK7 zymogen act: proKLK7 (human) activation, primary screen; purified proKLK7, EDANS-DABCYL substrate fluorescence; 100% is mature enzyme control, 0% vehicle; activation, % at 7 µM; hit rate 0.9% among 370,000; AID 652039;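 active = activation above the mean of all tested compounds plus 3 SD, computed per campaign excluding outliers beyond control limits, cut at about 13% in these data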
PLC-gamma1 inh: inhibitors of human phospholipase C gamma1 | hit rate 0.84% among 370,000 | purified PLC-gamma1, fluorogenic substrate, fluorescence | P19174 | inhibition, % at 12.2 µM
ADAM10 inh: ADAM10 inhibition, QFRET primary screen; O14672; recombinant ADAM10, EDANS/DABCYL FRET peptide cleavage, 3 h; inhibition, % at 7 µM; hit rate 0.62% among 370,000; AID 720582;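 active = inhibition above a per-campaign cutoff equal to the mean of compounds falling between control-based bounds plus 3 SD, cut at about 20% in these data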;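 note: 0% = DMSO wells while the 100% control is not disclosed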
Target sequence (O14672 214-748 limits assumed): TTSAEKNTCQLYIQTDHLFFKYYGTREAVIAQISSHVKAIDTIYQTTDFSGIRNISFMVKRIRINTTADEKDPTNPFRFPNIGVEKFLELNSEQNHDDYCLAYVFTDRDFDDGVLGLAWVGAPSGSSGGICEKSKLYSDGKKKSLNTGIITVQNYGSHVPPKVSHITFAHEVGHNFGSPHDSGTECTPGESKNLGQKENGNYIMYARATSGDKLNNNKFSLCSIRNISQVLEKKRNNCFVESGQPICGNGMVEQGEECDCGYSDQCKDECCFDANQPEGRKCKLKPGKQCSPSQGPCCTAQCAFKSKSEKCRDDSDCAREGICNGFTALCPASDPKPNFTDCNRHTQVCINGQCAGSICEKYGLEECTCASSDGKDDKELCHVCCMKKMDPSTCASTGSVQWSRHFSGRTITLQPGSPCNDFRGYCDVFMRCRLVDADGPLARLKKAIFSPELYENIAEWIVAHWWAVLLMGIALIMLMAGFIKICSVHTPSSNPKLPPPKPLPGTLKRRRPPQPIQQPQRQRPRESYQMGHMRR
PLCb3 inh: blocks human PLC-beta3 enzyme activity | inhibition, % at 12.2 µM | Purified PLC-beta3, fluorogenic substrate, fluorescence | Q01970 | hit rate 0.18% among 370,000 | AID 720704; in the data active = inhibition above about 11%;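 note: 0% = median of compound wells on plate and 100% = full blocker control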
PLCgamma1 ctr: PLC-gamma1 inhibition, counter-screen for PLC-beta3 hits. inhibition, % at 12.3 µM. hit rate 3.1% among 3,300. shares compounds with PLC-gamma1 inh. purified PLC-gamma1, fluorogenic substrate, fluorescence
PLCbeta3 conf: human PLC-beta3 inhibition, confirmation | hit rate 1% among 3,300 | shares compounds with PLC-gamma1 inh | purified PLC-beta3, fluorogenic substrate fluorescence | inhibition, % at 12.3 µM; in the data active = inhibition above about 11%
* marks the source's active call; other numbers are inactive results; i = inactive; . = not tested or not shown. Cut-off read from the data, not from the text of the source, unless noted: active = inhibition above about 9.5%; inactive = the rest.

SMILES | ADAM17 inh | KLK7 zymogen act | PLC-gamma1 inh | ADAM10 inh | PLCb3 inh | PLCgamma1 ctr | PLCbeta3 conf
COC(=O)CSc1[nH]c2ccc(Br)cc2c1[N+](=O)[O-] | 5 | 0 | 2 | 2 | 1 | . | .
CCCCCn1c(SCC2CCCO2)nc2cc(C(=O)N3CCC(C(N)=O)CC3)ccc2c1=O (stereo unspecified) | 6 | 0 | 9.6* | 4 | 1 | -10 | -7
CN(C)c1ccc(CN(C(=O)COc2ccccc2)C2CCS(=O)(=O)C2)cc1 (stereo unspecified) | -2 | 0 | -4 | 0 | -2 | . | .
COC(=O)c1sc(S(=O)(=O)NCC(=O)O)c(C(=O)OC)c1C | -7 | 0 | -2 | -2 | -6 | . | .
O=C1CC(c2ccc(Cl)cc2)c2c(O)cc(O)cc2O1 (stereo unspecified) | 6 | 0 | 10* | 13 | -1 | -6 | -3
COc1ccc(S(=O)(=O)Nc2c(C)nc3nc(C)[nH]n3c2=O)cc1 | 3 | 0 | 11* | 5 | 8 | -8 | -2
COc1ccc(N2CCN(C(=O)CCCn3c(=O)[nH]c4cc(Cl)ccc4c3=O)CC2)cc1 | 6 | 0 | 11* | 5 | 7 | -12 | -8
CCN(c1ccccc1)S(=O)(=O)c1ccc(C(=O)Nc2ncccc2C)cc1 | -2 | 1 | 2 | -1 | 2 | . | .
CCn1nc(C)c(CN2CCc3c([nH]c4ccccc34)C2C(C)(C)C)c1C (stereo unspecified) | -3 | 2 | -24 | -69 | -30 | . | .
Cn1c(=O)c2c(ncn2Cc2ccccc2)n(C)c1=O | -1 | 0 | 1 | 6 | 3 | . | .
Cc1cc(=O)oc2cc(OCC(=O)N3CCN(C(=O)c4ccco4)CC3)ccc12 | -76 | -1 | -14 | -212 | -20 | . | .
CCOC1=C2[C@@H](CN(S(=O)(=O)c3ccc(C)cc3)[C@H]2c2ccc(Cl)cc2)[C@H]2C(=O)N(c3ccccc3)C(=O)[C@H]2C1 | -4 | 0 | -2 | -4 | 0 | . | .
Cc1ccc(C)c(-c2nc3ccc(N)cc3[nH]2)c1 | -348 | -1 | i | i | i | . | .
N=c1sccn1CC(=O)NCCc1ccc(Cl)cc1 | 3 | 1 | 10* | 6 | 3 | -8 | -7
CCN(CC)C(=O)c1sc(NC(=O)c2ccc(C)c([N+](=O)[O-])c2)c(C#N)c1C | 3 | -1 | 11* | 11 | 6 | 1 | 4
Cc1cccc(NC(=S)N2CCC(N(C)CC3CCCO3)CC2)c1 (stereo unspecified) | 1 | 0 | 9.7* | 9 | 0 | -2 | 1
COc1ccc(S(=O)(=O)N2CCCCC2)cc1C(=O)N1CCCC1 | -2 | 0 | 12* | -6 | 0 | -6 | -2
CCOC(=O)C(C(=O)OCC)C1OC(=O)c2cc3c(cc21)C(=O)OC3C(C(=O)OCC)C(=O)OCC (stereo unspecified) | 1 | 1 | -1 | -5 | 3 | . | .
COc1ccccc1CNc1ncccn1 | 5 | 0 | 9.7* | 10 | 1 | -2 | 2
COC(=O)C1CC(O)CN1S(=O)(=O)c1ccc2ccccc2c1 (stereo unspecified) | -2 | -1 | 0 | -7 | -4 | . | .
CC(=O)Nc1ccc(SCC(=O)c2cc(C)n(-c3ccccc3)c2C)cc1 | -3 | 0 | 2 | 2 | 1 | . | .
CNc1ccc2c3c(cccc13)C(=O)N(C)C2=O | -24 | 5 | -468 | -47 | i | . | .
O=C1COc2ccc(C(=O)COC(=O)CCCOc3ccccc3)cc2N1 | 7 | -1 | 1 | -13 | 11* | -6 | -3
CCCCC(=O)Nc1ccc(C)c(O)c1 | 4 | 1 | 9.6* | 9 | 11* | 1 | 2
CCO[C@H]1OC(C(=O)N2CCN(Cc3ccc4c(c3)OCO4)CC2)=C[C@@H](c2csc3ccccc23)[C@@H]1CCCO | 8 | 1 | 4 | 15 | 11* | -1 | -1
SMILES | ADAM17 inh | KLK7 zymogen act | PLC-gamma1 inh | ADAM10 inh | PLCb3 inh | PLCgamma1 ctr | PLCbeta3 conf
Cc1ccc(N(CC(=O)NC2CCC(C)CC2)S(=O)(=O)c2cccnc2)cc1 (stereo unspecified) | 4 | 0 | 8 | 6 | 12* | -8 | -4
COC(=O)c1cccc(OCCCN2CCC(C(O)(c3ccccc3)c3ccccc3)CC2)c1 | -1 | 0 | 9.7* | -2 | 5 | -2 | -5
O=C(CCNC(=O)c1ccccc1)NCCc1ccc(Cl)cc1 | 3 | 0 | 9.6* | 6 | 0 | -5 | -4
CC12CCC(=O)N1C(C(=O)Nc1cc(S(=O)(=O)N3CCCCCC3)ccc1OCC(F)(F)F)CS2 (stereo unspecified) | -2 | 0 | 11* | 3 | -3 | -2 | 2
Nc1c(C(=O)NCCN2CCOCC2)c2nc3ccccc3nc2n1-c1ccc2c(c1)OCO2 | -10 | 0 | -72 | -34 | -119 | . | .
O=C1NC(=O)/C(=C\c2ccc(Br)o2)S1 | 1 | -1 | 15* | -13 | -25 | -13 | -16
COC(C(=O)NNS(=O)(=O)c1ccccc1[N+](=O)[O-])c1ccccc1 (stereo unspecified) | -6 | -1 | 1 | 2 | -4 | . | .
O=C(NCc1cccs1)C1CCN(c2nc3ccccc3o2)CC1 | 2 | 0 | 9.7* | 4 | 3 | -2 | -4
COc1ccc(-n2c(COc3ccc(C)cc3)n[nH]c2=S)cc1 | 0 | 0 | -1 | 3 | -5 | . | .
CCCNC(=O)N1CC[C@H]2[C@@H]1c1cc(-c3ccc(F)cc3)ccc1N(C)[C@H]2CO | -33 | -1 | -61 | -114 | -66 | . | .
COC(=O)C(O)(CC(=O)Nc1ccc(OC)cc1)C(F)(F)F (stereo unspecified) | -2 | 0 | -2 | 6 | 3 | . | .
Cc1ccc(C(C)C)c(OCC(=O)N/N=C/C2CCCCC2)c1 | -7 | 0 | 0 | 3 | 0 | . | .
COc1cccc(CNC(=O)[C@H]2CCCN2C(=O)[C@H]2CCCN2C(=O)c2ccc(F)c(C(F)(F)F)c2)c1 | -6 | 0 | -1 | -2 | 1 | . | .
CCCOc1ccc(/C=N\NC(=O)CCc2n[nH]c(=O)[nH]c2=O)cc1OC | 2 | 0 | 11* | 8 | 13* | -8 | -1
Cc1onc(-c2c(F)cccc2Cl)c1C(=O)N1C=CC(C(F)(F)Cl)=NCC1 | 5 | 0 | 13* | 8 | 11* | 1 | 5
Cc1ccc(C2CC(c3ccc(Br)cc3)=NN2C(=O)CSC2=NN3CCCC(=O)N=C3S2)cc1 (stereo unspecified) | 1 | -1 | 4 | -5 | -6 | . | .
COc1cc(/C=C/C(=O)Nc2ccc(C(C)=O)cc2)cc(OC)c1OC | -5 | -1 | -38 | -24 | -35 | . | .
O=C(Nc1nc2n(n1)C(c1ccccc1)C=C(c1ccccc1)N2)c1ccco1 (stereo unspecified) | -110 | -5 | i | -321 | i | . | .
O=C(NCCCN1CCCC1=O)Nc1ccccc1F | -6 | 0 | 11* | -10 | -6 | -5 | 0
CCn1cc(C(=O)O)c(=O)c2ccc(C)nc21 | -3 | 0 | 10* | -3 | 3 | -5 | -6

Screening data (PubChem BioAssay)
